uPA surface inh: qHTS for Inhibitors of Cell Surface uPA Generation. cell surface uPA generation assay, qHTS. Potency, µM (top dose mostly 38.3 µM), hits mostly inhibitors. actives 0.31% (n = 330,000); active = well fitted inhibition curve with a large enough effect; inconclusive = small, poorly fitted or top-dose-only effect; inactive = no such curve, though single readings can be large or run the other way; tested in mouse RAW 264.7 cells; also: nearly all actives have a fitted effect of over 55% in size
FLuc counter: qHTS profiling assay for firefly luciferase inhibitor/activator using purifed enzyme and Km concentrations of substrates (counterscreen for miR-21 project). Luciferin 4-monooxygenase (Photinus pyralis), P08659. purified FLuc, Km substrates, luminescence inhibition. Potency, µM (titrated, usually from 57.5 µM), usual class: inhibitors. actives 6.9% (n = 360,000). AID 588342, 2011; also: nearly all actives have a fitted effect of over 55% in size
Target sequence (P08659 whole entry, looked up): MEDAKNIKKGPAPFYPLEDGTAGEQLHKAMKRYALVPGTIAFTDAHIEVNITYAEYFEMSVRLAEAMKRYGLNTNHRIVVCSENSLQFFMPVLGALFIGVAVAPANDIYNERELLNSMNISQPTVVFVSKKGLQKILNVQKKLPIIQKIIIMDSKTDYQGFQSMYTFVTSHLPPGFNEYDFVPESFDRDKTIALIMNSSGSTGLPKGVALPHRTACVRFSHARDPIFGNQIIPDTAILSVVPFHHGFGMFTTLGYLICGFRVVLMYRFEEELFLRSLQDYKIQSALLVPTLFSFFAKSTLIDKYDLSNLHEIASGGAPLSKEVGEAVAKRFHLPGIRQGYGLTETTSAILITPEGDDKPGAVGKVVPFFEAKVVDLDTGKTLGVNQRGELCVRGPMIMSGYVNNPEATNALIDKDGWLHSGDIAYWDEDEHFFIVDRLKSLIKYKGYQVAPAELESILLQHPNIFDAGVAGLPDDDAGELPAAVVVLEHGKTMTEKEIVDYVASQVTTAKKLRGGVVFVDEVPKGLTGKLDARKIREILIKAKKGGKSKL
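Biochemical qHTS of compounds, final roughly 60 µM downward over six points, against 10 nM purified firefly luciferase using Km concentrations of substrates (10 uM D-luciferin, 10 uM ATP) in Tris acetate pH 7.5 buffer; luminescence output.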
ELG1 genotox: qHTS screen for small molecules that induce genotoxicity in human embryonic kidney (HEK293T) cells expressing luciferase-tagged ELG1; HEK293T ELG1-luciferase reporter, luminescence, 16 h; Potency, µM (highest dose often 46 µM), most hits filed as activators; actives 1.3% (n = 330,000); AID 504466, 2011; also: nearly all actives have a fitted effect of over 60% in size
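Screening used a luciferase reporter fused to human ELG1 in HEK293T cells. Luminescence was read on a CCD plate imager after 16 hr exposure and 30 min ONE-Glo incubation.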
Rab9 prom act: qHTS Assay for Rab9 Promoter Activators; Huh7 Rab9 promoter-luciferase reporter, luminescence, 24 h; Potency, µM (highest dose often 9.22 µM), most hits filed as activators; actives 2.8% (n = 320,000); also: nearly all actives have a fitted effect of over 60% in size
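Luminescence from Amplite-detected luciferase (10 minutes, ambient) reports Rab9 promoter activation. Before that, stable Rab9-luciferase Huh7 cells (1500/well, reduced-serum OP-MEM I plus 10% FBS) were exposed to compound for 24 hours at 37C.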
SMN2 splice up: qHTS Assay for Enhancers of SMN2 Splice Variant Expression; HEK293 SMN2-luciferase splicing reporter, luminescence, 30-36 h; Potency, µM (titrated, usually from 46.1 µM), hits mostly activators; actives 2.8% (n = 210,000); AID 1458, 2008; also: nearly all actives have a fitted effect of over 55% in size
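HEK293 cells carry an SMN2 minigene-luciferase reporter in which exon 7 inclusion puts luciferase in frame. Cells were seeded at 2000 cells/well, attached for 10-12 hours, then exposed to compounds for 30-36 hours at 37C before ONE-Glo luminescence.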
NPC1 prom act: qHTS Assay for NPC1 Promoter Activators | actives 2.4% (n = 320,000) | Potency, µM (highest dose often 9.22 µM), hits mostly activators | AID 485313, 2010 | Huh7 NPC1 promoter luciferase reporter, 24 h; also: nearly all actives have a fitted effect of over 60% in size
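Readout is luciferase luminescence, reflecting NPC1 promoter activation in stably transfected Huh7 cells after 24 h compound exposure at 37 °C in reduced-serum medium with 10% FBS.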
A number is an active result; - = inactive; ? = inconclusive; . = no result given; [ ] = remark or other dose. Compounds with a hit are over-represented: about 7.3% of the library has one in this group of screens. Unless noted, calls follow the shape of the dose curve; as a rule, active = well fitted curve in the direction sought with a large enough effect; inconclusive = small, poorly fitted or top-dose-only effect, or another doubt; inactive = no such curve, though single readings can be large; an effect the other way counts as inactive or inconclusive.

SMILES | uPA surface inh | FLuc counter | ELG1 genotox | Rab9 prom act | SMN2 splice up | NPC1 prom act
CCOc1cc(C(=O)Nc2ccc(-c3nnc4n3CCCCC4)cc2)cc(OCC)c1OCC | . | - | . | . | . | .
COc1ccc(Br)cc1CNC(=O)c1ccc2c(c1)nc1n2CCC(C)C1 (stereo not drawn) | . | - | . | . | . | .
COc1ccc(N2CCN(C(=O)COC(=O)c3cnccn3)CC2)cc1 | - | - | - | - | . | -
C/C=C/C(=O)OCC(=O)Nc1nc2ccc(C)cc2s1 | - | 21µM | ? | ? | - | -
CC1CCN(C(=O)c2ccc3ccccc3c2)CC1 | - | 12µM | ? | 2.5µM | . | 3.5µM
Cc1ccc(CNS(=O)(=O)c2c(C(=O)N3CCCCCC3)c(C)n(C)c2C)cc1 | - | - | - | - | . | -
CCOC(=O)c1ccc2nc(C)cc(Nc3cccc(C(=O)O)c3)c2c1 | . | - | - | - | - | -
Cc1nc2ccccc2nc1N/N=C/c1ccc(O)cc1 | ? | 8.49µM | ? | - | . | -
CCC1CCCCN1CCCNC(=O)c1ccc2c(c1)N(Cc1ccc(Cl)cc1)C(=O)c1ccccc1S2(=O)=O (stereo not drawn) | . | - | . | . | - | .
CCCOc1ccc(-c2nnn(CC(=O)N3CCC(C)CC3)n2)cc1 | - | 17µM | - | - | - | -
Cc1c(NC(=O)c2ccc(C(C)(C)C)cc2)cccc1[N+](=O)[O-] | - | 13µM | - | ? | 16µM | ?
Cc1ccc(N=C(c2cccs2)N2CCOCC2)cc1 | - | - | ? | - | 17.8µM | -
O=C(Nc1ccc2c(c1)OCO2)c1c(Cl)nc2sccn12 | - | ? | ? | 3.2µM | ? | ?
Cc1cc(C)nc(NC(=O)CSc2nc3ccccc3s2)n1 | . | 12µM | 5.8µM | 3.2µM | - | ?
COc1ccccc1OCC(=O)Nc1ccccc1C(=O)Nc1cccc(C(=O)O)c1 | - | ? | - | - | . | -
CCOC(=O)c1cnc2cc(-c3ccc(Cl)cc3)nn2c1N | - | ? | ? | 1.3µM | ? | 1.1µM
CCCn1c2ccccc2c2cnn(CC(=O)N3CCC(C(=O)OCC)CC3)c(=O)c21 | . | - | . | . | . | .
COc1ccc(-c2coc3cc(OC)ccc3c2=O)cc1 | - | . | . | . | . | .
COc1ccc(-c2csc(NC(=O)C3=COCCO3)n2)cc1OC | - | ? | ? | ? | . | ?
COc1c(/C=N/Nc2ccc([N+](=O)[O-])cc2[N+](=O)[O-])c(C)nn1-c1ccccc1 | - | - | - | - | - | -
O=c1c2ccccc2sn1-c1ccc(S(=O)(=O)N2CCCCC2)cc1 | - | . | . | . | . | .
O=C(CCN1C(=O)C2CCCCC2C1=O)Nc1cc(F)ccc1F (stereo not drawn) | - | - | - | - | . | -
CN(C(=O)c1cc2nc(-c3ccco3)cc(C(F)(F)F)n2n1)c1ccc(OC(F)(F)Cl)cc1 | . | - | . | . | - | .
O=C(NCC1CCCO1)c1ccc2c(c1)N(Cc1ccccc1)CCS2 (stereo not drawn) | - | - | - | - | . | -
CNc1nnc(-c2cc3cc(Cl)ccc3oc2=O)s1 | - | ? | 18µM | ? | ? | ?
SMILES | uPA surface inh | FLuc counter | ELG1 genotox | Rab9 prom act | SMN2 splice up | NPC1 prom act
CCOC(=O)Cc1csc(NC(=O)/C=C/c2ccc(OC)cc2)n1 | - | 1.35µM | - | - | - | -
COc1ccc(-c2cc3ncc(C)n3c(Nc3ncccc3C(N)=O)n2)cc1OC | . | . | . | - | . | -
Cc1ccc2oc(-c3cc(NC(=O)c4cccs4)cc(C)c3O)nc2c1 | . | ? | . | . | - | .
O=C(Nc1ccccc1)c1ccc(-c2ccccc2Cl)o1 | - | 6.01µM | ? | ? | ? | -
O=C(COc1ccccc1)NS(=O)(=O)c1ccc(Cl)cc1 | - | 17µM | - | - | . | -
O=C(Cn1c(SCc2ccc(F)cc2)nc2cccnc21)Nc1ccccc1F | . | 9.5µM | . | . | . | .
Oc1[nH]c2ccccc2c1N=Nc1nncc2ccccc12 | - | 7.6µM | - | 3.5µM | . | ?
CCOc1cc(/C=N\NC(=O)c2ccc(NC(=O)C(C)(C)C)cc2)ccc1OC(=O)c1ccc(OC)cc1 | - | - | - | - | - | -
O=C(NCCc1ccccc1)c1ccc2c(c1)nc1n2CCOC1 | . | 5.36µM | . | . | . | .
COc1ccc(-c2cc(C(=O)NC3=NCCS3)c3ccccc3n2)cc1OC | - | 9.53µM | - | ? | - | -
NNC(=O)c1cc2c(ccc3ccccc32)o1 | - | - | - | - | - | -
Cc1ccnc(NC(=O)c2cc3ccccc3oc2=O)c1 | - | 0.85µM | ? | 1.1µM | 11µM | 1.6µM
O=C(Nc1cccc(NC(=O)c2nccc3ccccc23)c1)c1ccco1 | ? | 8.49µM | ? | - | - | -
CC(=O)c1cc(F)ccc1OCC(=O)Nc1ccc2c(c1)OCO2 | - | . | ? | . | . | .
COc1cccc(NC(=O)CCSc2nc(-c3ccco3)cc(C(F)(F)F)n2)c1 | . | - | . | . | - | .
O=C(c1noc2c1CCCCC2)N1CCN(c2ccc(Cl)cc2)CC1 | . | - | . | . | . | .
COc1nc(-c2ccccc2)ccc1-c1noc(-c2cccnc2)n1 | . | ? | - | ? | . | -
CCOc1ccc(CCNC(=O)C(CC)n2nc(C)c3c(C)n(-c4ccccc4)nc3c2=O)cc1 (stereo not drawn) | . | - | . | . | . | .
COc1cccc(Cc2nc3ccccc3nc2SCC(=O)N2CCc3ccccc32)c1 | . | - | . | . | . | .
CNC(=S)Nc1cccc(C(=O)O)c1 | - | - | - | - | - | -
O=C1c2ccccc2C(=O)C1c1ccccn1 | - | 11µM | ? | 1.4µM | . | 2.5µM
COc1ccc(CNC(=O)c2ccc3c(c2)N(C)C(=O)C2CCCCN32)cc1OC (stereo not drawn) | . | - | . | . | . | .
COc1ccc(NC(=O)CN2C(=O)NC(C)(c3ccccc3)C2=O)cc1Cl (stereo not drawn) | - | 21µM | - | - | . | -
Cc1ccc(-c2noc(CSc3nc(N)cc(N)n3)n2)cc1 | - | 15µM | - | 2.2µM | ? | 2.8µM
COC(=O)N/N=C/c1c(C)c(C(=O)c2ccc(F)cc2)n2ccccc12 | - | - | - | - | - | -
CCc1ccc(C(=O)CSc2nc3cc(S(=O)(=O)N4CCOCC4)ccc3n2CC)cc1 | - | 13µM | - | - | - | -
Cc1cc(C)c2nc(N3CCCC(C(=O)NC4CCCC4)C3)sc2c1 (stereo not drawn) | - | 9.5µM | -[9.26 µM] | ? | . | -

Bioassay records (PubChem)
